Laboratory results from PubChem BioAssay (EPA / NIEHS).
Values joined by “and” are separate entries in the source; they are usually repeats but may differ in a detail not shown here. Equal values may be shown once. Results filed as inconclusive are left out. Active and inactive are the calls of the source. The calls were made as follows, unless noted: active = hit-call score of the fitted dose curve at least 0.9, where 1 is the maximum; inconclusive = response in the unintended direction; inactive = score below 0.9.

Legend:
[1] = read-out: Transforming Growth Factor (TGFA), TGFA (gene 7039); test: LTEA_HepaRG_TGFA: Life Technologies and Expression Analysis (LTEA) Assay for Transforming Growth Factor (TGFA) using HepaRG (AID 2283532; active = hit-call score of the fitted dose curve at least 0.9, where 1 is the maximum; inactive = score below 0.9); settings: mRNA level, 48 h; actives raise or lower the signal
Method in brief: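 TGFA transcript quantified by qRT-PCR (Fluidigm arrays) against three housekeeping genes, after 48 hours chemical treatment of HepaRG cells. Top concentration 100 uM with half-log dilutions, 8 points, duplicates, 0.5% DMSO.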

[2] = read-out: Transforming Growth Factor (TGFB1), TGFB1 (gene 7040); test: LTEA_HepaRG_TGFB1: Life Technologies and Expression Analysis (LTEA) Assay for Transforming Growth Factor (TGFB1) Transporter using HepaRG (AID 2283533; active = hit-call score of the fitted dose curve at least 0.9, where 1 is the maximum; inactive = score below 0.9); settings: mRNA level, 48 h; actives raise or lower the signal
Method in brief: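 HepaRG, 48 h post-plating, switched to serum-free induction medium; chemicals 100 uM top, half-log, 8 pts, 0.5% DMSO, dup; 48 h exposure; RNA → Fluidigm TaqMan qRT-PCR; norm ACTB/GAPDH/POLR2A; bidirectional fit vs DMSO.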

[3] = read-out: TIMP1, TIMP1 (gene 7076); test: LTEA_HepaRG_TIMP1: Life Technologies and Expression Analysis (LTEA) Assay for TIMP1 using HepaRG (AID 2283534; active = hit-call score of the fitted dose curve at least 0.9, where 1 is the maximum; inactive = score below 0.9); settings: mRNA level, 48 h; actives raise or lower the signal
Method in brief: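 Readout is TIMP1 mRNA level measured by qRT-PCR and normalized to three housekeeping genes. Human HepaRG cells were treated for 48 h in duplicate at eight concentrations up to 100 uM (0.5% DMSO); gain or loss fitted against DMSO.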

[4] = read-out: Tumor necrosis factor receptor 1 (TNFRSF1A), TNFRSF1A (gene 7132); test: LTEA_HepaRG_TNFRSF1A: Life Technologies and Expression Analysis (LTEA) Assay for Tumor necrosis factor receptor 1 (TNFRSF1A) using HepaRG (AID 2283535; active = hit-call score of the fitted dose curve at least 0.9, where 1 is the maximum; inactive = score below 0.9); settings: mRNA level, 48 h; actives raise or lower the signal
Method in brief: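 Read-out is TNFRSF1A transcript level by TaqMan qRT-PCR, normalized to three housekeeping genes, scored as gain or loss of signal versus 0.5% DMSO. Human HepaRG cells received test chemicals for 48 h at up to 100 uM (half-log series).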

[5] = read-out: Thyroid Hormone Responsive (THRSP), THRSP (gene 7069); test: LTEA_HepaRG_THRSP: Life Technologies and Expression Analysis (LTEA) Assay for Thyroid Hormone Responsive (THRSP) using HepaRG (AID 2283536; active = hit-call score of the fitted dose curve at least 0.9, where 1 is the maximum; inactive = score below 0.9); settings: mRNA level, 48 h; actives raise or lower the signal
Method in brief: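 THRSP transcript quantified by Fluidigm qRT-PCR against three housekeeping genes after 48 h chemical exposure of HepaRG cells in serum-free induction medium; eight-point half-log series, top 100 uM, 0.5% DMSO vehicle, duplicate wells.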

[6] = read-out: Cellular tumor antigen p53 (Homo sapiens) (UniProt P04637); test: LTEA_HepaRG_TP53: Life Technologies and Expression Analysis (LTEA) Assay for Tumor Protein P53 (TP53) using HepaRG (AID 2283537; active = hit-call score of the fitted dose curve at least 0.9, where 1 is the maximum; inactive = score below 0.9); settings: mRNA level, 48 h; actives raise or lower the signal
Method in brief: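 Differentiated HepaRG cells in serum-free induction medium exposed 48 h in duplicate to 8 half-log concentrations, top 100 uM, 0.5% DMSO. TP53 mRNA by TaqMan qRT-PCR (Fluidigm), normalized to ACTB, GAPDH, POLR2A; fitted bidirectionally versus DMSO.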

[7] = read-out: UDP glucuronosyltransferase (UGT1A1), UGT1A1 (gene 54658); test: LTEA_HepaRG_UGT1A1: Life Technologies and Expression Analysis (LTEA) Assay for UDP glucuronosyltransferase (UGT1A1) using HepaRG (AID 2283538; active = hit-call score of the fitted dose curve at least 0.9, where 1 is the maximum; inactive = score below 0.9); settings: mRNA level, 48 h; actives raise or lower the signal
Method in brief: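 UGT1A1 transcript level, measured by qRT-PCR with three housekeeping genes for normalization, after 48 h treatment of human HepaRG cells (0.5% DMSO, duplicates, up to 100 uM, half-log steps, 8 points). Curves fit both directions against DMSO baseline.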

[8] = read-out: UDP glucuronosyltransferase (UGT1A6), UGT1A6 (gene 54578); test: LTEA_HepaRG_UGT1A6: Life Technologies and Expression Analysis (LTEA) Assay for UDP glucuronosyltransferase (UGT1A6) using HepaRG (AID 2283539; active = hit-call score of the fitted dose curve at least 0.9, where 1 is the maximum; inactive = score below 0.9); settings: mRNA level, 48 h; actives raise or lower the signal
Method in brief: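 HepaRG, 48 h post-plating switch to serum-free induction medium; chemical 48 h, 100 uM top, half-log x8, duplicate, 0.5% DMSO. Phenobarbital 1mM induction control. UGT1A6 mRNA by TaqMan qRT-PCR; gain/loss fit vs DMSO.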

[9] = read-out: X-box binding protein 1 (XBP1), XBP1 (gene 7494); test: LTEA_HepaRG_XBP1: Life Technologies and Expression Analysis (LTEA) Assay for X-box binding protein 1 (XBP1) using HepaRG (AID 2283540; active = hit-call score of the fitted dose curve at least 0.9, where 1 is the maximum; inactive = score below 0.9); settings: mRNA level, 48 h; actives raise or lower the signal
Method in brief: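 Transcript levels of XBP1, measured by qRT-PCR and normalised to three housekeeping genes, were fitted bidirectionally relative to 0.5% DMSO controls. Human HepaRG cells received eight-point half-log dilutions from 100 uM for 48 h.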

[10] = LTEA_HepaRG_LDH_cytotoxicity: Cytotoxicity Assessment in the Life Technologies and Expression Analysis (LTEA) Assay (AID 2283563);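 as to AC50: LDH activity released into spent culture medium as a marker of cell death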
Method in brief: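 Cells were thawed and plated for 48 h. Medium was then replaced with serum-free induction medium. Chemicals (8 half-log points, maximum 100 uM, 0.5% DMSO) were added in duplicate for 48 h, after which spent medium was assayed for LDH.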

[11] = TOX21_p53_BLA_p2_viability: Viability Assessment in the Tox21 HCT-116 p53 Agonism Beta-lactamase Assay, Phase 2 (AID 2283591);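 also: compound exposure lasted 16 h at 37 °C; actives lower the ATP signal meaning cytotoxicity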
Method in brief: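 Cytotoxicity readout: CellTiter-Glo ATP luminescence, 30 min at room temperature, after the beta-lactamase read. Cells were HCT116 exposed 16 h at 37C to compounds pin-transferred at 217-fold dilution from DMSO stocks.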

[12] = target: Cellular tumor antigen p53 (Homo sapiens) (UniProt P04637); test: TOX21_p53_BLA_p2_ratio: Tox21 HCT-116 p53 Agonism Beta-lactamase Assay, Ratio, Phase 2 (AID 2283592)
Method in brief: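 Plated HCT116 p53-bla cells (4000/well) received compound after 5 h, then 16 h at 37C/5% CO2. CCF4-AM added, 2 h RT. Ratio of 460 to 530 nm emission taken as the p53 reporter signal.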

[13] = target: Cellular tumor antigen p53 (Homo sapiens) (UniProt P04637); test: TOX21_p53_BLA_p3_ratio: Tox21 HCT-116 p53 Agonism Beta-lactamase Assay, Ratio, Phase 3 (AID 2283596)
Method in brief: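 Cells were seeded at 4000/well, rested 5 h at 37C, then dosed with DMSO compound solutions (217-fold dilution) for 16 h. CCF4-AM substrate was loaded for 2 h at room temperature, and the 460/530 nm emission ratio was fitted for gain of signal versus DMSO.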

[14] = TOX21_p53_BLA_p4_viability: Viability Assessment in the Tox21 HCT-116 p53 Agonism Beta-lactamase Assay, Phase 4 (AID 2283597);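 also: hits lower the luminescence signal meaning cytotoxicity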
Method in brief: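 Readout: ATP luminescence (CellTiter-Glo), measured 30 min after reagent addition at RT. The reagent followed a 2 h CCF4-AM incubation, and the cells had been exposed to compound for 16 h at 37C.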

[15] = target: Cellular tumor antigen p53 (Homo sapiens) (UniProt P04637); test: TOX21_p53_BLA_p5_ratio: Tox21 HCT-116 p53 Agonism Beta-lactamase Assay, Ratio, Phase 5 (AID 2283599)
Method in brief: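 Beta-lactamase reporter ratio (blue 460 nm over green 530 nm, 405 nm excitation) after 2 h CCF4-AM loading, in HCT-116 cells exposed 16 h at 37 C to compounds pinned at 217-fold dilution. Increases relative to DMSO baseline scored.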

[16] = TOX21_p53_BLA_p5_viability: Viability Assessment in the Tox21 HCT-116 p53 Agonism Beta-lactamase Assay, Phase 5 (AID 2283600)
Method in brief: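 Workflow: seed 4000 cells per well, wait 5 h, add compounds (DMSO, 217-fold dilution), incubate 16 h, load CCF4-AM 2 h, add CellTiter-Glo, read luminescence after 30 min.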

[17] = target: Cellular tumor antigen p53 (Homo sapiens) (UniProt P04637); test: TOX21_p53_BLA_p4_ratio: Tox21 HCT-116 p53 Agonism Beta-lactamase Assay, Ratio, Phase 4 (AID 2283601)
Method in brief: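 Signal is the blue/green (460nm/530nm) ratio of cleaved versus uncleaved CCF4-AM substrate, read after 2 h substrate loading. Cells were HCT116 carrying the p53-responsive beta-lactamase reporter, dosed 16 h at 37C, 5% CO2; CellTiter-Glo measured in parallel.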

[18] = Tanguay_ZF_120hpf_MORT_legacy: (Legacy) Oregon State University Tanguay Lab 120 Hour Post-fertilization zebrafish Assay for Mortality (AID 2283633);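 as to AC50: fitted as increase in binary mortality versus DMSO negative control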
Method in brief: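 5D WT zebrafish, chorion removed 4 hpf; 1 embryo/well from 6 hpf; static exposure to 120 hpf, 28C, dark, sealed. Final DMSO 0.64%. Readout: binary mortality, brightfield, 24 + 120 hpf; DMSO as negative control.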

[19] = ATG_XTT_Cytotoxicity: Cytotoxicity Assessment in the Attagene TRANS-FACTORIAL HepG2 Assay (AID 2283584)
Method in brief: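 Cells: human HepG2, transiently transfected with MRTU reporter constructs. Exposure 24 h. Readout: XTT, cell number. Baseline/neg ctrl DMSO; loss-of-signal scored.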

[20] = TOX21_p53_BLA_p3_viability: Viability Assessment in the Tox21 HCT-116 p53 Agonism Beta-lactamase Assay, Phase 3 (AID 2283593);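 also: cells exposed to compound for 16 h before reading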
Method in brief: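 Cellular ATP was quantified by CellTiter-Glo luminescence, read after 30 min at room temperature. Beforehand, HCT116 cells (4000/well) received compound 5 h post-seeding, 217-fold diluted from DMSO, then incubated 16 h at 37C.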

Measured: AC50

Cellular tumor antigen p53 (Homo sapiens), sequence (P04637 whole entry, looked up): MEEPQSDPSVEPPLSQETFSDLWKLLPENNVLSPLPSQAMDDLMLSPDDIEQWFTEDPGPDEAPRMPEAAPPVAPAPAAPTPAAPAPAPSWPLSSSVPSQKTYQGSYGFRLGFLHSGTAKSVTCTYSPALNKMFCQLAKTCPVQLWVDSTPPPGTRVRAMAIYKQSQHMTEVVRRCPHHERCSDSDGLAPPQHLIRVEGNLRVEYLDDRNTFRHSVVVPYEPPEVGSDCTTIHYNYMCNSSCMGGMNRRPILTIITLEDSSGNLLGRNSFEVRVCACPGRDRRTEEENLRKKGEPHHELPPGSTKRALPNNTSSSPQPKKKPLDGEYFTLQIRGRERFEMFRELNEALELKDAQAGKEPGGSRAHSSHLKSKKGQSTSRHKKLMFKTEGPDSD

CCN(Cc1cccnc1)C(=O)c1cccc(Cl)c1[C@]1(C)C(=O)N(Cc2ccc(OC)cc2OC)c2ccc(Cl)cc21
inactive: [3] | [4] | [11] | [14] | [16]
active: [1] 13.6 µM | [2] 14.5 µM | [5] 24 µM | [6] 11.6 µM | [7] 25.2 µM | [8] 16.7 µM | [9] 24.6 µM | [10] 25.5 µM | [12] 43.2 µM | [13] 40.9 µM | [15] 52.1 µM | [17] 44.5 µM | [18] 6.06 µM

O=C(OCCCCCCOC(=O)c1ccccc1)c1ccccc1
not listed: [11] | [12] | [13] | [16] | [20]
inactive: all other assays above

C[C@]12CC[C@@H]3c4ccc(O)cc4CC[C@H]3[C@@H]1CC[C@H]2O
active: [2] 50 µM | [7] 2.42 µM | [12] 15.9 µM | [13] 67.5 µM and 15.8 µM | [15] 73.4 µM and 16.7 µM
not listed: [10] | [16] | [17]
inactive: all other assays above

NC(=O)c1nc(-c2cccc(-c3cc(F)ccc3OCC(F)(F)C(F)(F)F)c2)n[nH]1
inactive: [2] | [4] | [5] | [6] | [9] | [18]
active: [1] 91.2 µM | [3] 83.2 µM | [7] 15.8 µM | [8] 50 µM | [10] 76.1 µM | [11] 65.9 µM | [12] 79.6 µM | [20] 74 µM | [13] 87.4 µM | [14] 70.5 µM | [15] 86.6 µM | [16] 72.7 µM

CC(O)CC(C)(C)O (stereo not drawn)
not listed: [11]
inactive: all other assays above

O=C(O)c1ccccc1C(=O)OCc1ccccc1
active: [7] 24.3 µM
not listed: [10] | [14] | [17]
inactive: all other assays above

CCOC(=O)O[C@H](C)OC(=O)c1ccc2c(c1)cc(C(=O)NC1CCN(C(C)C)CC1)n2Cc1cc(-c2ccc(Cl)s2)on1
active: [5] 16 µM | [10] 79.2 µM | [11] 16.1 µM | [12] 27.9 µM | [20] 55.8 µM | [13] 81.9 µM | [14] 13.5 µM | [15] 80.9 µM | [16] 72.9 µM | [18] 23.7 µM
inactive: [1] | [2] | [3] | [4] | [6] | [7] | [8] | [9]

OC12N=C(c3ccccc3)SC1Cc1cc(Cl)ccc12 (stereo not drawn)
active: [5] 16.2 µM | [6] 26 µM | [7] 2.54 µM | [9] 3.94 µM | [12] 71.5 µM | [14] 66.6 µM | [17] 86.6 µM
not listed: [13] | [16] | [19] | [20]
inactive: all other assays above
